# Experiments:
# [1] = biological target: Serine/threonine-protein kinase WNK2 (Homo sapiens) (UniProt Q9Y3S1); details: at 10 µM
# [2] = biological target: Serine/threonine-protein kinase WNK3 (Homo sapiens) (UniProt Q9BYP7); details: at 1 µM
# [3] = biological target: Serine/threonine-protein kinase WNK3 (Homo sapiens) (UniProt Q9BYP7); details: at 10 µM
# [4] = biological target: Tyrosine-protein kinase Yes (Homo sapiens) (UniProt P07947); details: at 1 µM
# [5] = biological target: Tyrosine-protein kinase Yes (Homo sapiens) (UniProt P07947); details: at 10 µM
# [6] = biological target: T1, Tyrosine-protein kinase ZAP-70 (Homo sapiens) (UniProt P43403); details: at 1 µM
# T1 sequence (whole entry): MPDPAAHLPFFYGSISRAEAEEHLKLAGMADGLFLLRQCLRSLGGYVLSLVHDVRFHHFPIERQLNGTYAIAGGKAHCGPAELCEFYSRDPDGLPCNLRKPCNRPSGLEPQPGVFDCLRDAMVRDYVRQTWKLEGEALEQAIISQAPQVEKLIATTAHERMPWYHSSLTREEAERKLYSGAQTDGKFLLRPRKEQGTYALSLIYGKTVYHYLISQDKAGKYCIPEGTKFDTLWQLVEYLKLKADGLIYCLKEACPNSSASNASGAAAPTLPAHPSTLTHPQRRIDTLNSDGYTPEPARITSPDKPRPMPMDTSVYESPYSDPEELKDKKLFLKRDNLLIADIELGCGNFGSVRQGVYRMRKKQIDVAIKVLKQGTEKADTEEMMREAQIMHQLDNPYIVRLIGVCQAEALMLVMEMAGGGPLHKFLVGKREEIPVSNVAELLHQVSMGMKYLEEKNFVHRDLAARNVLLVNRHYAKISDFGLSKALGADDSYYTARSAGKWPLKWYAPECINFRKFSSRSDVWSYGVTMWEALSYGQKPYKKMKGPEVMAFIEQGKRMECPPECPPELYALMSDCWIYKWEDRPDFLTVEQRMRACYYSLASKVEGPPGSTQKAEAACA
# [7] = biological target: Death-associated protein kinase 3 (Homo sapiens) (UniProt O43293); details: at 1 µM
# [8] = biological target: Death-associated protein kinase 3 (Homo sapiens) (UniProt O43293); details: at 10 µM
# [9] = biological target: RAF proto-oncogene serine/threonine-protein kinase (Homo sapiens) (UniProt P04049); details: at 1 µM
# [10] = biological target: RAF proto-oncogene serine/threonine-protein kinase (Homo sapiens) (UniProt P04049); details: at 10 µM
# Sequence of Serine/threonine-protein kinase WNK2 (Homo sapiens) (Q9Y3S1 whole entry): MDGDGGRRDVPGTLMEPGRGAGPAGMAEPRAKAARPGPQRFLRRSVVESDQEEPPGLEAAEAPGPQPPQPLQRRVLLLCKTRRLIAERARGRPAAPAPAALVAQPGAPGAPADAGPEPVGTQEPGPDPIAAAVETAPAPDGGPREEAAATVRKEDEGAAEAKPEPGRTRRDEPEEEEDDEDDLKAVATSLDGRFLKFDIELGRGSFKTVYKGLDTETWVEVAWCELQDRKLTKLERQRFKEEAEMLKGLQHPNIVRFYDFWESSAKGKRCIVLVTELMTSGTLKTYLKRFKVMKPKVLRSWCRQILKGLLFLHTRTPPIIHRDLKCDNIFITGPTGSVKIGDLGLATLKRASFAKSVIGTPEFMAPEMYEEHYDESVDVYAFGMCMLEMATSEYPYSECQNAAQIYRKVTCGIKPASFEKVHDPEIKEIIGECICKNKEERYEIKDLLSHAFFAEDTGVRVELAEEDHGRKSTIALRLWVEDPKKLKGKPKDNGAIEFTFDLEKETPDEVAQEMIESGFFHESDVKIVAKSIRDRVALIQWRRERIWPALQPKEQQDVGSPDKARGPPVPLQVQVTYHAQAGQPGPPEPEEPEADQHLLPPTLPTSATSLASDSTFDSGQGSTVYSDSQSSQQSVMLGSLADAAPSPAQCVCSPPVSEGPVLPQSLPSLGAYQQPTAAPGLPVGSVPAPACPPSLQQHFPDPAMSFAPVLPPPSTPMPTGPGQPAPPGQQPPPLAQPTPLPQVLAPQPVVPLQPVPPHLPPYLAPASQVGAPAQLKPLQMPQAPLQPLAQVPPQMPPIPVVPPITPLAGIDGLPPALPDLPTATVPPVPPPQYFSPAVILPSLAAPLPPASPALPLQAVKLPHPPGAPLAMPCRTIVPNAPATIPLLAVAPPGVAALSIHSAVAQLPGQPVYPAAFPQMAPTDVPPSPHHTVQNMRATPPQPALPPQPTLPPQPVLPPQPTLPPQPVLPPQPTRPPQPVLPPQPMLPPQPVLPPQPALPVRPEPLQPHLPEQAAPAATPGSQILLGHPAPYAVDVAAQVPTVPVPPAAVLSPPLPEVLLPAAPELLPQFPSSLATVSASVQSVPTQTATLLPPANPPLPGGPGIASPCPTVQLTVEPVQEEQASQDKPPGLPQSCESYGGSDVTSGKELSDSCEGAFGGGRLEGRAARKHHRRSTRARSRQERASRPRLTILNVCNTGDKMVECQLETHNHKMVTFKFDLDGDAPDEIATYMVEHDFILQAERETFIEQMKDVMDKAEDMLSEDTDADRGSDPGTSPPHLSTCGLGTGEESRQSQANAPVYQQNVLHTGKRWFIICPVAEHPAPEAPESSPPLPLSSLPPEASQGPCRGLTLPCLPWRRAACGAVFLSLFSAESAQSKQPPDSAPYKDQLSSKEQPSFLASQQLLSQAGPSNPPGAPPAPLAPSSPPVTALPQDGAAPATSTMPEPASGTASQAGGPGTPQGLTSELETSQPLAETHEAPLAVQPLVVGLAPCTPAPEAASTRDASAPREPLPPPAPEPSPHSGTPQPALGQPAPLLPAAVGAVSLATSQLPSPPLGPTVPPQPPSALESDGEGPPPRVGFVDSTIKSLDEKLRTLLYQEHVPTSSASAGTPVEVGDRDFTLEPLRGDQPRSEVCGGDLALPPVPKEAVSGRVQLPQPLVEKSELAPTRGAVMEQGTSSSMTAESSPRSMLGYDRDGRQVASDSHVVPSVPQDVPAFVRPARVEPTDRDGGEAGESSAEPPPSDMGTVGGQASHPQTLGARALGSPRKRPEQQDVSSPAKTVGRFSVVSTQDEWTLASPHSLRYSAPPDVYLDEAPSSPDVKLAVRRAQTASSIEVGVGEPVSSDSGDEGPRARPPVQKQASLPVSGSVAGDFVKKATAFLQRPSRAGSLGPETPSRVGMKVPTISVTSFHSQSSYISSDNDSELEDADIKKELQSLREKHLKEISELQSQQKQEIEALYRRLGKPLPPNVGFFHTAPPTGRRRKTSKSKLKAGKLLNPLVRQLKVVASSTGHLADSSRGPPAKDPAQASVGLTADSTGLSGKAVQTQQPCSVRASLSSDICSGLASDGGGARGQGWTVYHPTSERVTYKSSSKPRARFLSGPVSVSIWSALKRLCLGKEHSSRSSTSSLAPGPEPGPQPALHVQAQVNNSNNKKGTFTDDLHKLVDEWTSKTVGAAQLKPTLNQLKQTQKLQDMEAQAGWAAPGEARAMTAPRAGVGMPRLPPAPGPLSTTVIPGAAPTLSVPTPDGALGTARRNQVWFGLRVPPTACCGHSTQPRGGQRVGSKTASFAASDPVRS
# Sequence of Serine/threonine-protein kinase WNK3 (Homo sapiens) (Q9BYP7 whole entry): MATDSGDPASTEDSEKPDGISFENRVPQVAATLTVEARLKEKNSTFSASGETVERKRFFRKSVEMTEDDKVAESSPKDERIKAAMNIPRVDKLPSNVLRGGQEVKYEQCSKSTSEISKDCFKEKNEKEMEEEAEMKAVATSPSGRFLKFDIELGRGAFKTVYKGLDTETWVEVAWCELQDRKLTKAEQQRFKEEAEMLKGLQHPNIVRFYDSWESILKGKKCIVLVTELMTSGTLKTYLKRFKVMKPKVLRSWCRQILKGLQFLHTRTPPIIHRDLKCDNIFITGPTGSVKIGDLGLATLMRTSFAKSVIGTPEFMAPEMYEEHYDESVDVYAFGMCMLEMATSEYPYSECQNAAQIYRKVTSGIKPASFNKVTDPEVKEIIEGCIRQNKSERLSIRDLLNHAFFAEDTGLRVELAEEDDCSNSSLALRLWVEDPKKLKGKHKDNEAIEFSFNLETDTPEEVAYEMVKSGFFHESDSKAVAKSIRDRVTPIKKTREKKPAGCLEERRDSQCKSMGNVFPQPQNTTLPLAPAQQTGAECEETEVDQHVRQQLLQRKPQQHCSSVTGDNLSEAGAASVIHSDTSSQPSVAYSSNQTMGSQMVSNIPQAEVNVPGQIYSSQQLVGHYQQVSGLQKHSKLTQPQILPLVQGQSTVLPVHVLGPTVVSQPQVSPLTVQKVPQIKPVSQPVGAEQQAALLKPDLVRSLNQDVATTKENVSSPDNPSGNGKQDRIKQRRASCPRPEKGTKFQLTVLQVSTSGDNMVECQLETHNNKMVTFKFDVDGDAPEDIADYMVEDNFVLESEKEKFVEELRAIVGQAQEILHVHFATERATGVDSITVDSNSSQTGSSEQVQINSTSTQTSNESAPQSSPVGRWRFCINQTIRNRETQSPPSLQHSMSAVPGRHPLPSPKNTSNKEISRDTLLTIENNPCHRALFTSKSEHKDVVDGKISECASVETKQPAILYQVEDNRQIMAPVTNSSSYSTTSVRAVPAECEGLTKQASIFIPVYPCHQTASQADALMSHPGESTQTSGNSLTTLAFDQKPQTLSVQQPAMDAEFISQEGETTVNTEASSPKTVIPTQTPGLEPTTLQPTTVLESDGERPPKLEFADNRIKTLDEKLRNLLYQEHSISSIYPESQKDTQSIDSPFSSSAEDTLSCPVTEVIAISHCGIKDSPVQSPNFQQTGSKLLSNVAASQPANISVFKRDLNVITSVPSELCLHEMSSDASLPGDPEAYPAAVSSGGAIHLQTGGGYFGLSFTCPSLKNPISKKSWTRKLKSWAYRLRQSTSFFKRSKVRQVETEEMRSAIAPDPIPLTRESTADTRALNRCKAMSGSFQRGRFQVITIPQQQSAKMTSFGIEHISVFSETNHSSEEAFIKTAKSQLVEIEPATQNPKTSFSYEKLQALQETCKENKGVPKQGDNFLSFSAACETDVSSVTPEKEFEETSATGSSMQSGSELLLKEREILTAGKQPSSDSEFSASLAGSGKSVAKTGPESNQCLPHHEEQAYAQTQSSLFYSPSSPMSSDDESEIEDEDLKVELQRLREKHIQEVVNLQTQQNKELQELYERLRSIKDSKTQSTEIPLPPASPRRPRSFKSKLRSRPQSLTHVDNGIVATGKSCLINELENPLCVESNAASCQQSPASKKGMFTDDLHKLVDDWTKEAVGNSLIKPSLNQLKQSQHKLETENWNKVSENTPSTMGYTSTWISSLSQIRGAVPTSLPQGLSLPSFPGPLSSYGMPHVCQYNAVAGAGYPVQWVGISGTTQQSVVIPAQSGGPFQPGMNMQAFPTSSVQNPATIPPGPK
# Sequence of RAF proto-oncogene serine/threonine-protein kinase (Homo sapiens) (P04049 whole entry): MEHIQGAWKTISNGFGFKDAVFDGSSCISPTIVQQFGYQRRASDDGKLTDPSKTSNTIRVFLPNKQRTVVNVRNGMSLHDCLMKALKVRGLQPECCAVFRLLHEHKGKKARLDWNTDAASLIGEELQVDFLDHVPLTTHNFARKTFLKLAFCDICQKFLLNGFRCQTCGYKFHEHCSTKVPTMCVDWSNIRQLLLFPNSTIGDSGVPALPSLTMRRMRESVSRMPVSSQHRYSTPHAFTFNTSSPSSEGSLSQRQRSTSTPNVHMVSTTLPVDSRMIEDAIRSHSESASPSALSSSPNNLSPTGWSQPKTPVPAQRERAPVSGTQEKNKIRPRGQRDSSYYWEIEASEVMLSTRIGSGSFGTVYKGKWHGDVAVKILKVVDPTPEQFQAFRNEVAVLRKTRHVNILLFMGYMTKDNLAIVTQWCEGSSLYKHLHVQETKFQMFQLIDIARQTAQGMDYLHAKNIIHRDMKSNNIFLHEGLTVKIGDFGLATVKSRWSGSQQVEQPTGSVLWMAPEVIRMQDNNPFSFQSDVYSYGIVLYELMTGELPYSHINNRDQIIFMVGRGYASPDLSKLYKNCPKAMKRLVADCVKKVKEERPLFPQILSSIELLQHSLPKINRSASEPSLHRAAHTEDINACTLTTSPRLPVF
Compound,residual activity [1] [%],residual activity [2],residual activity [3] [%],residual activity [4] [%],residual activity [5] [%],residual activity [6] [%],residual activity [7] [%],residual activity [8] [%],residual activity [9] [%],residual activity [10] [%]
COc1ccc(OC)c2c(=S)c3ccccc3[nH]c12,87,89% (inactive),89,100,100,90,93,90,87,83
CC[n+]1c(/C=C/N(C)c2ccccc2)n(-c2ccccc2)c2ccc(-c3nc4ccccc4s3)cc21,35,100% (inactive),44,105,100,117,100,73,105,98
COc1ccc(C(=O)Nc2sc3c(c2C(N)=O)CCCC3)cc1OC,84,101% (inactive),94,106,90,103,76,106,87,94
Cc1ccc(NC2=CC(=O)c3sc(C)nc3C2=O)cc1,90,80% (inactive),95,118,105,113,95,82,84,87
CCOc1cc2ncnc(Nc3cccc(Br)c3)c2cc1OCC,79,99% (inactive),86,17,2,122,91,96,84,71
O=c1cc(-c2cccc3c2Sc2ccccc2S3)oc(N2CCOCC2)c1,78,95% (inactive),87,109,91,113,104,99,96,55
Nc1ccc2ncnc(NCCc3ccc(Oc4ccccc4)cc3)c2c1,82,102% (inactive),87,63,33,109,111,111,82,77
Nc1n[nH]c2nnc(-c3c(-c4ccccc4)nn4ccccc34)cc12,90,83% (inactive),86,93,33,100,105,88,80,62
N#C/C(=C(\N)Sc1ccc(N)cc1)c1ccccc1C(F)(F)F,89,93% (inactive),89,107,101,100,89,100,76,66
O=C1NC(=O)/C(=C\c2ccc3nccnc3c2)S1,65,83% (inactive),79,119,102,109,71,21,73,44
Oc1c2ccccc2c2c3c(cccc13)N=N2,77,87% (inactive),77,98,51,94,87,45,69,61
COc1ccc(S(=O)(=O)N(CCO)c2ccccc2CN(C)C/C=C/c2ccc(Cl)cc2)cc1,88,100% (inactive),88,119,79,105,96,96,78,73
O=C(O)c1ccc2c3c1cccc3c(=O)n1c3ccccc3nc21,106,111% (inactive),97,118,103,113,60,14,83,89
O=C1Nc2ccccc2/C1=C1/Nc2ccccc2/C1=N\OCCC(O)CO (stereo not given),40,76% (inactive),50,8,2,97,63,54,54,60
CC#CC(=O)Nc1cc2c(Nc3ccc(F)c(Cl)c3)ncnc2cn1,84,102% (inactive),79,101,90,103,90,100,82,92
CN(C)c1ccc(/C=C2\C(=O)Nc3ccccc32)cc1,76,117% (inactive),90,98,64,121,108,97,94,85
C[C@@H](N)[C@H]1CC[C@H](C(=O)Nc2ccncc2)CC1,90,106% (inactive),102,108,94,92,101,99,100,108

Compound,residual activity [1] [%],residual activity [2],residual activity [3] [%],residual activity [4] [%],residual activity [5] [%],residual activity [6] [%],residual activity [7] [%],residual activity [8] [%],residual activity [9] [%],residual activity [10] [%]
CCN(CC)CCCCN1c2ccccc2Oc2ccc(Cl)cc21,89,126% (inactive),104,106,94,113,99,109,93,100
CCC(=O)Nc1ccc2ncnc(Nc3cccc(Br)c3)c2c1,80,95% (inactive),80,85,50,86,75,100,77,90
COc1cc2ncnc(Nc3ccc(O)c(Br)c3)c2cc1OC,70,87% (inactive),77,25,2,144,83,58,64,38
Oc1n[nH]c2nnc(-c3c(-c4ccccc4)nn4ccccc34)cc12,86,92% (inactive),83,104,91,105,66,48,73,77
NC(=O)c1ccc2[nH]c(-c3ccc(Oc4ccc(Cl)cc4)cc3)nc2c1,78,93% (inactive),86,112,105,95,92,106,75,74
O=C1NC(=O)c2cc(Nc3ccc(F)cc3)c(Nc3ccc(F)cc3)cc21,34,87% (inactive),46,61,10,113,104,99,–,–
O=Nc1c(-c2c(O)[nH]c3ccccc23)[nH]c2ccccc12,55,89% (inactive),60,17,0,79,81,37,89,66
O=C(Nc1cccc(Nc2nccc(Nc3cccc(C(F)(F)F)c3)n2)c1)C1CC1,50,90% (inactive),65,56,51,113,84,49,89,85
CNc1cc2c(Nc3cccc(Br)c3)ncnc2cn1,89,101% (inactive),91,67,45,99,84,88,80,91
Cn1cc(/C=C2\C(=O)Nc3ccc(S(N)(=O)=O)cc32)c2ccccc21,85,97% (inactive),75,8,2,107,106,90,91,100
O=c1c2ccccc2[nH]c(=S)n1CCN1CCC(=C(c2ccc(F)cc2)c2ccc(F)cc2)CC1,94,116% (inactive),102,105,96,101,75,74,83,94
Ic1cccc(CSc2nnc(-c3ccncc3)o2)c1,83,89% (inactive),89,96,84,101,107,105,77,64
O=C1NC(=O)/C(=C/c2ccc3c(c2)OC(F)(F)O3)S1,85,104% (inactive),98,117,116,116,102,98,92,101
O=C(Nc1cccc(Nc2cc(Nc3cccc(C(F)(F)F)c3)ncn2)c1)C1CC1,81,95% (inactive),85,76,60,97,89,112,91,87
Oc1ccc(-c2nc(-c3ccc(F)cc3)c(-c3ccncc3)[nH]2)cc1,84,109% (inactive),75,105,34,117,121,101,14,–
COc1cc2ncnc(Nc3ccc(Oc4ccccc4)cc3)c2cc1OC,41,88% (inactive),49,9,4,114,103,117,–,–
